Molecules are shown by their SMILES. The panel holds about 83,000 compounds, 20% with a hit somewhere; the sample as a whole holds those more often.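 Cell lines were cultured in 96-well plates, exposed to a single compound concentration, and assessed for percent growth 48 hours later.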 Activity calls are given as the source filed them. How the source made its calls: active means growth percent below 10; inactive means the rest.

This is an account of results in PubChem BioAssay (NCI).

In the assay the test system is IGROV1 ovarian. The experiment in a line: NCI-60 one-dose screen, 48 h (100 = growth as untreated, 0 = no growth, -100 = all killed). To be noted: 10 µM.
Take `CC(=O)Nc1nc(-c2ccc(N3CCN(C)CC3)c(NS(=O)(=O)c3cccc4c(N(C)C)cccc34)c2)cs1`: the growth is 84.8% (inactive).

For the compound `CN1CCN(Cc2ccc(C(=O)Nc3cccc(Nc4ccc5cc(O)ccc5n4)c3)cc2C(F)(F)F)CC1`, the growth was -37.8% (active).

On to `O=C(c1ccc(O)cc1)C1[C@H](c2ccccc2Br)[C@@H](c2ccccc2)NC12C(=O)Nc1ccc(Br)cc12` (stereo not given in full), for which the growth is 18.4% (inactive).

Take `Brc1ccc(/C=N/Nc2ncnc3sc4c(c23)CCN(Cc2ccccc2)C4)cc1`: the growth was 94.6% (inactive).

With `O=C(c1ccc(O)cc1)C1[C@H](c2ccc(Br)cc2)[C@@H](c2ccccc2)NC12C(=O)Nc1ccccc12` (stereo not given in full), the growth is 25.8% (inactive).

Consider `O=c1[nH][nH]c(Nc2ccccc2)c1N=Nc1ccc(F)cc1`, for which the growth is 80.3% (inactive).

`Cc1ccc(-c2nc3ccc(C(=O)N=Nc4c(O)[nH]c5ccc(Cl)cc45)cc3[nH]2)cc1`: the growth was 18.1% (inactive).

As for `COc1ccc(C(=O)Nc2ccc(-c3ccc4c(c3)NC(=O)/C4=C\c3ccc[nH]3)cc2)cc1`, the growth was 65.9% (inactive).

For `CNCc1cccc2c1OCCCCCC[C@@](C)(O)CC1(CC1)S(=O)(=O)c1ccc(cc1)-c1cnc(N)c(n1)C(=O)N2`, the growth is -91.2% (active).

`COc1cccc2nc(Nc3ccc(F)c(NC(=O)c4ccc(CN5CCN(C)CC5)c(C(F)(F)F)c4)c3)ccc12`: the growth was 29.3% (inactive).

With `CCOC(=O)C1NN(c2ccc(S(N)(=O)=O)cc2)c2nc3nc(-c4cccs4)cc(-c4cccs4)c3c(=O)n21` (stereo not given), the growth was 104% (inactive).

In the case of `O=C1Nc2cc(Cl)ccc2/C1=C/c1cccc(OCc2ccc(Br)cc2F)c1`, the growth is 20.2% (inactive).

On to `O=C(c1ccc(Cl)cc1)C1[C@H](c2ccccc2Br)[C@@H](c2ccccc2)NC12C(=O)Nc1ccc(Br)cc12` (stereo not given in full), for which the growth was 21.2% (inactive).

For `O=c1[nH]n(C(=S)N/N=C/c2ccc(F)cc2)c(=O)c2ccccc12`, the growth was 90.5% (inactive).

`CC1(C)CC[C@]2(C(=O)O)CC[C@]3(C)C(=CC[C@@H]4[C@@]5(C)C/C(=C/c6ccncc6)[C@H](O)C(C)(C)[C@@H]5CC[C@]43C)[C@@H]2C1`: the growth is 49.1% (inactive).

With `CC1(C)CC[C@]23CC[C@]4(C)[C@H](CC[C@@H]5[C@@]6(C)CC[C@H](N)C(C)(C)[C@@H]6CC[C@]54C)[C@H]2[C@H]1OC3=O`, the growth was -94.2% (active).

Turning to `C#CCNC(=O)[C@]12CCC(C)(C)C[C@H]1C1=CC[C@@H]3[C@@](C)(CCC#N)[C@H](C(=C)C)CC[C@@]3(C)[C@]1(C)CC2`, the growth is 71.9% (inactive).

As to `COC1CC(Cn2cc(COc3ccc4ccc(=O)oc4c3)nn2)C(OCc2ccccc2)C(OCc2ccccc2)C1OCc1ccccc1` (stereo not given), the growth was 107% (inactive).

`Cc1cccc2cc(-c3cc(-c4ccccc4)nc(=O)[nH]3)c(Cl)nc12`: the growth was 101% (inactive).

Turning to `Cc1ccc(CSc2nc(-c3ccc(F)cc3)c(C#N)c(=O)[nH]2)cc1`, the growth was 113% (inactive).

Take `O=C1Nc2cc(-c3ccc(NC(=O)c4cccc([N+](=O)[O-])c4)cc3)ccc2/C1=C/c1ccc[nH]1`: the growth was 95.7% (inactive).

As for `C=C(C)[C@@H]1CC[C@]2(COP(=O)(OCC)OCC)CC[C@]3(C)[C@H](CC[C@@H]4[C@@](C)(CCCN)[C@H](C(=C)C)CC[C@]43C)[C@@H]12`, the growth is 40.4% (inactive).

For `O=C(CS(=O)(=O)c1oc(-c2ccc(Cl)cc2)nc1S(=O)(=O)c1ccc(Cl)cc1)N1CCOCC1`, the growth is 73.5% (inactive).

As to `CN1CCN(c2ccc(Nc3nc(NCCCNC(=O)c4ccc(Cl)cc4)c4sccc4n3)cc2)CC1`, the growth was 88.3% (inactive).

As for `CN1CCN(c2ccc(Nc3nc(NCCNC(=O)c4ccc(C(F)(F)F)cc4)c4sccc4n3)cc2)CC1`, the growth is 65% (inactive).

On to `O=C(NCCCCC(c1ccc(F)cc1)c1ccc(F)cc1)NCCCc1cccnc1`, for which the growth is 31.6% (inactive).

With `O=C(c1ccc(Cl)cc1)C1[C@H](c2ccc(Br)cc2)[C@@H](c2ccccc2)NC12C(=O)Nc1ccc(Br)cc12` (stereo not given in full), the growth is -78.3% (active).

Turning to `COc1ccc2[nH]c(O)c(N=NC(=O)COc3ccc(NC(=O)Nc4ccc(Cl)cc4)cc3)c2c1`, the growth was 68.8% (inactive).

With `CONC[C@]1(C)C=C2C(=O)[C@](C)(O)C3(CC3)C(C)=C2[C@H]1O`, the growth was -15.4% (active).

For `COC[C@@H](CC(C)C)N=C1NC(=O)/C(=C/c2ccc3ncoc3c2)N1`, the growth is 7.9% (active).

As for `O=C(c1ccc(Cl)cc1)C1[C@H](c2ccccc2Br)[C@@H](c2ccccc2)NC12C(=O)Nc1ccccc12` (stereo not given in full), the growth was 31.3% (inactive).

Take `Cc1ccc(NCC(=O)Nn2c(COc3ccccc3)nc3ccccc3c2=O)cc1`: the growth was 82.4% (inactive).

`CO[C@@H]1CSSC1Cn1nc(-c2ccc(Oc3ccccc3)cc2)c2c(N)ncnc21` (stereo not given in full): the growth was 53.1% (inactive).

Turning to `COc1cc(Cn2c(C(F)(F)F)cc3c(Cl)ncnc32)ccn1`, the growth was -90.6% (active).

On to `COc1ccc(/C(C)=N/N=C2C(=O)N(C)c3ccc(Br)cc32)cc1S(N)(=O)=O`, for which the growth is 71.5% (inactive).

Regarding `N#Cc1c(-c2ccc(F)cc2)nc(SCc2ccc(F)cc2)nc1N1CCOCC1`, the growth was 90.9% (inactive).

In the case of `S=c1nc(-c2ccccc2)cc(-c2cc3ccccc3nc2Cl)[nH]1`, the growth was 82.8% (inactive).

Regarding `C=C(C)[C@@H]1CC[C@]2(C(=O)OC)CC[C@]3(C)[C@H](CC[C@@H]4[C@@]5(C)CC[C@H](N)C(C)(C)[C@@H]5CC[C@]43C)[C@@H]12`, the growth was -95.8% (active).

For the compound `O=C(c1ccc(O)cc1)C1[C@H](c2ccccc2Br)[C@@H](c2ccccc2)NC12C(=O)Nc1ccc(Cl)cc12` (stereo not given in full), the growth is 7.88% (active).

For `CC[C@@]1(O)C(=O)OCc2c1cc1n(c2=O)Cc2c-1nc1cc(F)c(C)c3c1c2[C@@H](N)CC3`, the growth is -47.8% (active).
